Sampled rows, rich in hits. Any-hit rate of the full collection: about 4.6%.
tim23-1 inh = growth inhibitors of tim23-1 mutant yeast. S. cerevisiae tim23-1 growth, BacTiter-Glo luminescence, 24 h. inhibition, % at 20 µM. 330,000 tested, 1.3% active. AID 463212;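 active = growth inhibition of the mutant yeast at or above 50%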;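 note: temperature-sensitive mutant grown at 25 °C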
TIM10 inh = growth inhibitors of TIM10 yeast strain; S. cerevisiae TIM10 strain growth, BacTiter-Glo luminescence, 24 h; inhibition, % at 10 µM; 330,000 tested, 1.4% active; AID 463195;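 active = inhibition of 40% or more at the single tested concentration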;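 note: wild-type TIM10 isogenic control strain grown at permissive 25 °C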
PfHsp90 set2 = inhibits growth of yeast expressing Plasmodium falciparum Hsp90; S. cerevisiae expressing PfHsp90, BacTiter-Glo ATP, 48 h; yeast lacking PDR1 and PDR3 efflux regulators; inhibition, % at 9.4 µM; 310,000 tested, 0.32% active;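 active = every replicate shows inhibition above about 80%, whatever the replicate mean, limit read from the data; inconclusive = mean inhibition reaches the set limit but some replicate falls short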
tim10-1 inh = inhibits growth of tim10-1 mutant yeast; 330,000 tested, 2.2% active; S. cerevisiae tim10-1 ts strain growth, BacTiter-Glo, 24 h; inhibition, % at 20 µM;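 active = inhibition of at least 40%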;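 note: mutant grown at 25 °C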
SKKanGAS inh = blocks kanamycin growth of S. pyogenes SKKanGAS strain; BacTiter-Glo, 6 h; inhibition, % at 7.5 µM; 300,000 tested, 1.3% active; AID 1662;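 active = mean replicate score, as percent of positive control median, at least 50; inconclusive = mean below 50 but one replicate at or above 50; inactive = mean and every replicate below 50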;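 note: strain carries kanamycin resistance gene driven by streptokinase promoter and grows in 40 µg/ml kanamycin; loss of luminescence reflects streptokinase promoter inhibition or plain growth inhibition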
V-ATPase pHluor = alters yeast V-ATPase proton transport | S. cerevisiae, pHLuorin cytosolic pH fluorescence | response, % at 10 µM | 350,000 tested, 0.37% active | AID 504577; in the data active = response mostly above about 7.3%, no sharp cut-off; inactive = mostly below about 5.4%; note: actives read high
tim23-1 confirm = tim23-1 yeast growth inhibition, confirmed | 4,400 tested, 83% active | inhibition, % at 20 µM | shares compounds with tim23-1 inh | AID 463218 | S. cerevisiae tim23-1 growth, BacTiter-Glo luminescence, 24 h;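 active = inhibition above about 39% in either of two replicate wells at 20 µM, limit read from the data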;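 note: temperature-sensitive tim23-1 mutant grown at 25 °C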
Each line names hits and unclear results; the compound was inactive in the other large screens (follow-up assays come after a bar, where shown).

Nc1ncnc2c1ncn2[C@@H]1O[C@H](CO)[C@@H](O)[C@H]1O	none
O=C(NC(=S)Nc1ccccc1N1CCOCC1)c1ccc(Br)cc1	tim23-1 inh 55.0 | tim23-1 confirm 53.7
CS/C(Nc1cc(Cl)ccc1Cl)=C(/C#N)C(=O)c1ccco1	tim23-1 inh 59, SKKanGAS inh 54 | tim23-1 confirm 52
O=c1c2cn[nH]c2nc(SCc2c(F)cccc2F)n1-c1ccc(Cl)cc1	tim23-1 inh 51.7, SKKanGAS inh 59.0 | tim23-1 confirm 54.0
Cc1ccc(NC(=O)CN2C(=O)c3ccccc3S2(=O)=O)c(C)c1	none
COc1ccc(C(=O)OCC(=O)Nc2sccc2C(N)=O)cc1[N+](=O)[O-]	none (no result: SKKanGAS inh)
OCC1(CCc2ccccc2)CCN(Cc2cccn2-c2cccnc2)CC1	none
CC1=CC[C@@]23CCCN2C(=O)CCC[C@H]3C1	tim23-1 inh 88.5 (no result: SKKanGAS inh) | tim23-1 confirm inactive
Cc1ccc(CN(C)C(=O)c2ccccc2NC(=O)c2ccccc2)o1	none (no result: SKKanGAS inh)
COc1ccc(C(c2c(C)[nH]n(-c3ccccc3)c2=O)c2c(C)[nH]n(-c3ccccc3)c2=O)cc1OC	none
COC(=O)C1=C(O)C(C(=O)OC)C(c2ccc(C)cc2)C(C#N)(C#N)C1c1ccc(C)cc1 (stereo not drawn)	SKKanGAS inh inconclusive (no result: PfHsp90 set2)
CCOc1cc(/C=C2\C(=O)ON=C2C)ccc1OCc1ccccc1	tim23-1 inh 51.0 | tim23-1 confirm 40.9
CC(C)(C)C(=O)/C=c1\[nH]c(=O)/c(=C\c2ccc(F)cc2)s1	tim23-1 inh 52.1 | tim23-1 confirm 50.7
COCCn1c(SCC(=O)NCC2CCCO2)nc2c(c1=O)SCC2 (stereo not drawn)	none
O=C(Nc1ccc(F)c(Cl)c1)c1ccccc1	tim23-1 inh 64.3 (no result: SKKanGAS inh) | tim23-1 confirm 66.9
CCOc1ccc(NC(=O)CN(C)C(=O)/C=C/c2ccco2)cc1OCC	none (no result: SKKanGAS inh)
COC(=O)N/N=C/c1ccccc1OCCOc1ccc(OC)cc1	tim23-1 inh 50.7 | tim23-1 confirm 48.0
Cc1nc(SCc2ccc(C#N)cc2)n[nH]1	none
COC(=O)c1ccc(CNC(=O)COC(=O)CCC(=O)c2ccc(F)cc2)cc1	none (no result: SKKanGAS inh)
CCc1ccc(CN2CCCC(CCC(=O)N3CCN(c4ccccn4)CC3)C2)o1 (stereo not drawn)	none
Fc1ccc(/C=N/c2c(-c3ccc(F)cc3)nc3n2CCS3)cc1	none
O=C(Nc1ccccc1)C1=C[C@@H](c2coc3ccccc3c2=O)C[C@@H](OCCCCO)O1	none
CC1CN(C(=O)COC(=O)Cc2ccc(Cl)cc2)CC(C)O1 (stereo not drawn)	none (no result: SKKanGAS inh)
Cn1c(SCC(=O)N/N=C/c2ccccn2)nnc1-c1ccccc1	none
COc1ccc(C2=NOC(C(=O)N3CCCc4ccccc43)C2)cc1 (stereo not drawn)	none
CC(C)CC(=O)NC(c1cccs1)c1ccc2cccnc2c1O (stereo not drawn)	tim23-1 inh 51.5, PfHsp90 set2 103.9, SKKanGAS inh inconclusive | tim23-1 confirm 64.8
N#Cc1c(NC(=O)c2ccc([N+](=O)[O-])o2)sc2c1CCC2	tim23-1 inh 58 | tim23-1 confirm 69
Cc1ccc(-n2c(C)nc3ccsc3c2=O)cc1	none
O=C(NC(c1ccccc1)c1cc(Cl)c2cccnc2c1O)c1cccnc1 (stereo not drawn)	tim23-1 inh 69.7, SKKanGAS inh 94.3 (no result: PfHsp90 set2, V-ATPase pHluor) | tim23-1 confirm 79.7
COc1ccc(OCCCC(=O)Nc2cc([N+](=O)[O-])ccc2C)cc1	none
CN(/N=C/c1cc(Cl)cc(Cl)c1O)c1c(Cl)cccc1[N+](=O)[O-]	none
CC1CCN(C(=O)CCNS(=O)(=O)c2ccc(Br)cc2)CC1	none (no result: SKKanGAS inh)
Cc1ccc(OCC(=O)Nc2ccc(C(=O)Nc3ccccc3C(=O)O)cc2)cc1C	none (no result: tim23-1 inh, TIM10 inh, PfHsp90 set2, tim10-1 inh, SKKanGAS inh)
C#CCOCCOCCOCCNc1nc(N2CCN(C(=O)CCCCCCCCCCNC(=O)Cn3cc(CCCCCN)nn3)CC2)nc(N2CCN(C(=O)CCCCCCCCCCNC(=O)[C@H](CO)n3cc(CCCCCN)nn3)CC2)n1	tim23-1 inh 52.8 (no result: SKKanGAS inh) | tim23-1 confirm 45.5
O=C(Oc1ccc(NC(=O)c2cc3c(cc2Br)OCO3)cc1)c1ccccc1	none
Cc1ccccc1/C=C1\Oc2ccccc2C1=O	tim23-1 inh 53.9 (no result: SKKanGAS inh) | tim23-1 confirm 56.5
COC(=O)C1CCN(C(=O)CN2C(=O)NC(CC(C)C)C2=O)CC1 (stereo not drawn)	none (no result: SKKanGAS inh)
Cc1cccc(N2C(=O)/C(=C\c3ccc(C(=O)O)cc3)c3ccccc3C2=O)c1	tim23-1 inh 56.3 (no result: PfHsp90 set2) | tim23-1 confirm inactive
Cn1c(C(=O)NCCc2c[nH]c3ccccc23)cc2sccc21	tim23-1 inh 57 | tim23-1 confirm 57
Cc1nc2sc(C(c3ccc(Cl)cc3)N3CCOCC3)c(O)n2n1 (stereo not drawn)	tim23-1 inh 52.9 | tim23-1 confirm inactive
Cn1nc(C(F)(F)F)c2cc(NC(=O)OCc3ccc(C(C)(C)C)cc3)sc21	none
O=C(/C=C/c1cccnc1)c1ccccc1O	tim23-1 inh 51.5 | tim23-1 confirm 50.5
COC(=O)C(NC(=O)c1cccnc1Cl)C(C)C (stereo not drawn)	none
OCC(CO)(CO)N=Cc1cc(Br)ccc1O	tim23-1 inh 59.2 | tim23-1 confirm 56.4
O=C1OCCC1=COCCCCCCOC=C1CCOC1=O	none (no result: tim23-1 inh, TIM10 inh, PfHsp90 set2, tim10-1 inh, SKKanGAS inh)
O=C1N2CCCc3cccc(c32)C12Nc1ccccc1S2 (stereo not drawn)	none (no result: tim23-1 inh, TIM10 inh, PfHsp90 set2, tim10-1 inh)
Cc1cc(=O)oc2cc(Oc3ccc([N+](=O)[O-])cc3[N+](=O)[O-])ccc12	tim23-1 inh 55 | tim23-1 confirm 43
Oc1ccccc1-c1cc(-c2ccco2)[nH]n1	none
Cc1cc(Nc2ccccc2)nn1C(=O)c1ccccc1	tim23-1 inh 51.0 | tim23-1 confirm 52.0
COc1ccccc1C1CC(=O)Oc2cc(C)c(Br)c(C)c21 (stereo not drawn)	tim23-1 inh 60 (no result: SKKanGAS inh) | tim23-1 confirm 42
Cc1ccc(NC(=S)N/N=C/c2ccc(Cl)c([N+](=O)[O-])c2)cc1	none
COc1ccc(C2CC(=O)Oc3c(C(C)C)ccc(C)c32)cc1 (stereo not drawn)	tim23-1 inh 54 (no result: SKKanGAS inh) | tim23-1 confirm 42
CC1CCCCC1NC(=O)CN(C)S(=O)(=O)c1ccc2c(c1)CCC(=O)N2 (stereo not drawn)	none
Cc1ccccc1C1C(C#N)=C2N=C(N)c3c(sc4c3CCCCC4)N2C2=C1C(=O)CC(C)(C)C2 (stereo not drawn)	none (no result: PfHsp90 set2)
Oc1c(Cl)cc(Cl)cc1CNc1ccccn1	tim23-1 inh 52 | tim23-1 confirm 49
CS(=O)(=O)Cc1ccc(C(=O)N(CCc2ccccc2)Cc2ccccc2)cc1	none
CCn1cc(Br)c(C(=O)Nc2ccc(F)c(Cl)c2)n1	tim23-1 inh 53.5 | tim23-1 confirm 44.5
Cc1cc(OC(C)C(=O)NCc2ccccn2)c2c(C)c(C)c(=O)oc2c1 (stereo not drawn)	none
COc1cccc2[nH]c3c(N4CCc5ccccc5C4)ncnc3c12	none (no result: PfHsp90 set2, V-ATPase pHluor)
CCCC(=O)NC(c1cccs1)c1cc(Cl)c2cccnc2c1O (stereo not drawn)	tim23-1 inh 55.7, PfHsp90 set2 120.5 (no result: SKKanGAS inh) | tim23-1 confirm 68.6
O=C(O)c1cn(-c2ccc(N3CCCC3)c(F)c2)c2c(F)c(F)c(F)cc2c1=O	tim23-1 inh 53.1, PfHsp90 set2 105.8 | tim23-1 confirm inactive

Assay outcomes: PubChem, several laboratories
